Assay [1] deals with Lysosomal acid glucosylceramidase (Homo sapiens) (UniProt P04062). The assay can be described thus: Glucocerebrosidase-p2 (AID 348; in the data active = potency below about 10 µM; note: potency is the fitted concentration of half-maximal effect). As to conditions: purified GBA, blue fluorogenic substrate, 40 min. Put shortly:
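Compounds titrated from 0.6 nM upwards against 0.2 nM enzyme in pH 5.9 citric acid/KH2PO4, taurocholate, tween-20; blue fluorogenic substrate 80 uM, 40 min room temperature, stopped and read Ex 365/Em 440 for AC50.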

Assay [2] deals with Cytochrome P450 1A2 (Homo sapiens) (UniProt P05177). Put plainly: p450-cyp1a2 (AID 410).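 For activity change, negative = inhibition: -100% = full effect of reference inhibitor.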 Note: potency is the fitted concentration of half-maximal effect. As to conditions: recombinant CYP1A2, luciferin-ME demethylation, luminescence; series mostly up to 57 µM. The procedure, abridged:
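Luminescent readout of luciferin formed from Luciferin-ME by human CYP1A2; data normalized against complete inhibition by 57 uM furafylline. Enzyme 20nM, substrate 100uM at Km, 100mM KPO4 buffer, 60 min reaction at room temperature.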

In assay [3] the target is Glucocorticoid receptor (Homo sapiens) (UniProt P04150). Put plainly: GR-EFC Redistribution (AID 451). Note: potency is the fitted concentration of half-maximal effect. Conditions: CHO-K1 GR-EFC translocation, beta-gal luminescence, 2 h. The procedure, abridged:
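CHO-K1 cells expressing nuclear EA and GR-ED fragments of b-gal; compounds titrated up to 46 uM final, 2 h at 37 C. GR nuclear translocation read as complemented b-gal luminescence after 1 h RT detection.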

Assay [4] deals with Mitogen-activated protein kinase 10 (Mus musculus) (UniProt Q61831). Put plainly: JNK3 AlphaScreen Assay (AID 530; active = well fitted curve in either direction with a large enough effect, not every such curve was filed as active;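 note: kinase came from lysate of stimulated human HepG2 cells; signal reports phosphorylation of biotinylated GST-cJun 1-79 at Ser73 with 10 µM ATP; % is set by controls: 0 for no effect and ±100 for the full control effect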). As to conditions: JNK3 lysate, c-Jun phosphorylation; series mostly up to 57.1 µM. The procedure, abridged:
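Pre-activated (IL-1β/TNFα) JNK3 in HepG2 lysates phosphorylates biotin-GST-cJun(1-79), 10 uM ATP; anti-phospho-cJun(Ser73) AlphaScreen read at room temperature, pH 7.6 Tris buffer. Compounds pre-incubated 15 min as titrations.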
Background: Alpha assays give light when donor and acceptor beads are brought close together.

Assay [5] has as its target 3',5'-cyclic-AMP phosphodiesterase 4B (Homo sapiens) (UniProt Q07343). Put plainly: qHTS Assay for Inhibitors of PDE-IV (AID 607; active = well fitted activation curve with a large enough effect in the main read-out, with a control signal flat, not every such curve was filed as active; note: % of control where 0% means no effect). As to conditions: HEK293 ACTOne CNG channel cells, membrane potential fluorescence; series mostly up to 22.9 µM. Put shortly:
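ACTOne HEK293 cells carry a modified cAMP-gated CNG channel and express endogenous PDE4; plated 1000 cells/well, compounds up to 22.9 uM final. Membrane-potential dye fluorescence (ex 535/em 590) was read; parental cells received 10 uM forskolin + 100 uM RO 20-1724.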
(Quantitative high-throughput screening tests each substance at several concentrations.)

Assay [6] in a line: qHTS Assay for Lipid Storage Modulators (AID 1519). As to conditions: Drosophila S3 cells, BODIPY lipid droplet/cell ratio, laser cytometry, cells loaded with oleic acid; for activity change, negative = inhibition: at 57.5 µM (top of the series). Put shortly: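 Cells seeded at 5,000 per well were treated with compounds over a concentration series and loaded with oleic acid (400 uM, as added). Lipid droplet fluorescence (488 nm excitation, 500-530 nm channel) was read by laser-scanning cytometry and normalized to 20 uM Triacsin C.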

A short description of assay [7]: Primary qHTS for small molecule stabilizers of the endoplasmic reticulum resident proteome: Secreted ER Calcium Modulated Protein (SERCaMP) assay (AID 1508630; active = well fitted curve in the direction sought with a large enough effect; an effect the other way counts as inactive or inconclusive; note: % is set by controls: 0 for no effect and ±100 for the full control effect). As to conditions: SH-SY5Y GLuc-SERCaMP (Gaussia luciferase released on ER calcium loss) secretion, thapsigargin, luminescence; series mostly up to 38.4 µM. Put shortly:
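GLuc-SERCaMP-expressing SH-SY5Y cells, pretreated 16 h with compound, are challenged with thapsigargin to empty ER calcium stores; after 4 h, coelenterazine is added directly to the medium and luminescence is imaged.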

The nature of assay [8]: NFAT Signaling Pathway (AID 444; active = well fitted curve in either direction with a large enough effect, not every such curve was filed as active;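 note: carbachol stimulus at about its EC50 of 1 µM final; % is set by controls: 0 for no effect and ±100 for the full control effect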). As to conditions: Jurkat NFAT-bla M1, carbachol, beta-lactamase ratio, 5 h; at 7.69 µM (top of the series) unless noted. The procedure, abridged:
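Jurkat cells with NFAT-driven β-lactamase reporter and co-expressed M1 receptor, stimulated with carbachol (final 1 uM, ~EC50), compound titration, 5 h at 37 °C. CCF4 loaded 1 h at RT; 460/530 nm ratio gave %activity and AC50.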

A short description of assay [9]: Stat Signaling Pathway (AID 446; active = well fitted curve in either direction with a large enough effect, not every such curve was filed as active;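 note: ME-180 cervical cancer cells given 40 pM IL-6 alongside compound; SIE-controlled beta-lactamase reporter measured as 460/530 nm FRET emission ratio; % is set by controls: 0 for no effect and ±100 for the full control effect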). As to conditions: ME-180 SIE beta-lactamase reporter, IL-6 stimulated, 5 h; at 7.69 µM (top of the series) unless noted. Put shortly:
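ME-180 SIE-bla cells; overnight plating; cpd + IL-6 40 pM, 5 h, 37 C; LiveBLAzer 2.5 h RT; 460/530 nm emission ratio. Normalized to 300 pM IL-6 and 125 nM JAK inhibitor controls.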

Assay [10] deals with Glucocorticoid receptor (Homo sapiens) (UniProt P04150). Put plainly: GR-GFP Redistribution (AID 450;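 active = compounds whose dose series gives a full or clear partial fitted curve of increased nuclear translocation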; note: potency is the fitted concentration of half-maximal effect). As to conditions: U2OS GR-GFP nuclear translocation, laser cytometry, 2 h.
For assay [11], the target named is Cytochrome P450 3A4 (Homo sapiens) (UniProt P08684). Put plainly: qHTS Assay for Activators of Cytochrome P450 3A4 (AID 885; active = well fitted curve in the direction sought with a large enough effect; an effect the other way counts as inactive or inconclusive; note: nearly all actives have a fitted effect of over 65% in size). Conditions: recombinant CYP3A4, Luciferin-PPXE luminescence, 60 min; series mostly up to 57.1 µM. The procedure, abridged: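 20nM CYP3A4 + 25uM Luciferin-PPXE (=KM), 200mM KPO4; cpd 10 min RT; NADPH regen, 60 min RT; stop w/ detection buffer, 20 min; luminescence. Normalized to 57 uM ketoconazole.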

Assay [12] in a line: AP1 Signaling Pathway (AID 357; active = well fitted curve in either direction with a large enough effect, not every such curve was filed as active). As to conditions: ME-180 AP-1-bla reporter, EGF-induced, beta-lactamase ratio, 5 h; at 7.69 µM (top of the series) unless noted. Put shortly:
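Read-out was the 460nm/530nm emission ratio (excitation 405nm) after CCF4 loading for 2.5 hours at room temperature. Cells carried an AP-1-driven beta-lactamase reporter, were stimulated with EC50 EGF plus compound for 5 hours, and AC50 values came from titrations.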

Assay [13] in a line: qHTS Assay for Identification of Small Molecule Agonists for Hypoxia Response Element Signaling Pathway (AID 914; active = well fitted activation curve with a large enough effect in the signal ratio, with a control signal flat, not every such curve was filed as active; the % refers to the signal ratio; note: potency is the fitted concentration of half-maximal effect). Conditions: ME-180 (cervical carcinoma) HRE-bla reporter, beta-lactamase ratio, CoCl2, 17 h; activation: stronger effect = higher value. The procedure, abridged:
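Read-out: CCF4 FRET ratio of 460nm to 530nm emission (excitation 405nm) after 2.5 hours at room temperature, taken from HRE-bla ME-180 cells that had been exposed to compound and EC50 CoCl2 for 17 hours.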

Assay [14] is described as follows: Confirmation and Secondary Assay for Modulators of Hemoglobin Beta Chain Splicing at IVS2 654 locus (AID 910; active = well fitted curve in the direction sought with a large enough effect; an effect the other way counts as inactive or inconclusive;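 note: HeLa cells stably carrying EGFP split by mutant beta-globin IVS2-654 intron; % of control where 0% means no effect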). Conditions: HeLa EGFP-654 splicing reporter, GFP fluorescence, 48 h; series mostly up to 38.3 µM. The procedure, abridged: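 HeLa cells stably expressing EGFP interrupted by β-globin IVS2-654 intron, seeded overnight in Opti-MEM/2% FCS, then treated 2 days at 37 °C. Restored splicing read as total peak GFP intensity per well by laser scanning cytometry (488 nm excitation, 500–520 nm emission); 500 nM antisense PNA as control.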

Assay [15] can be described thus: Confirmation and Secondary Assay for Modulators of Hemoglobin Beta Chain Splicing at IVS2 705 locus (AID 930; active = well fitted curve in the direction sought with a large enough effect; an effect the other way counts as inactive or inconclusive;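 note: HeLa cells stably expressing the EGFP-705 splicing reporter; GFP fluorescence per well restored by corrected splicing of the IVS2-705 intron in EGFP; % of control where 0% means no effect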). As to conditions: HeLa EGFP-705 splicing reporter, GFP fluorescence, 48 h; series mostly up to 38.3 µM. Put shortly: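 HeLa EGFP-705 reporter; 500 cells/well, o/n 37C 5% CO2; cpd 2 d; 488 ex/500-520 em laser scan; total peak GFP intensity/well. Ref: 500 nM […] antisense PNA.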

[16] abbreviates: measured here: cell count channel max response.
[17] abbreviates: measured here: lipid channel max response.

Structures are written as SMILES. Inconclusive results are not listed. Activity calls are given as the source filed them. Unless noted, calls come from the whole dose curve. A value given as a limit tells only on which side of the number the result lay.

Sequence of Lysosomal acid glucosylceramidase (Homo sapiens) (P04062 whole entry, looked up): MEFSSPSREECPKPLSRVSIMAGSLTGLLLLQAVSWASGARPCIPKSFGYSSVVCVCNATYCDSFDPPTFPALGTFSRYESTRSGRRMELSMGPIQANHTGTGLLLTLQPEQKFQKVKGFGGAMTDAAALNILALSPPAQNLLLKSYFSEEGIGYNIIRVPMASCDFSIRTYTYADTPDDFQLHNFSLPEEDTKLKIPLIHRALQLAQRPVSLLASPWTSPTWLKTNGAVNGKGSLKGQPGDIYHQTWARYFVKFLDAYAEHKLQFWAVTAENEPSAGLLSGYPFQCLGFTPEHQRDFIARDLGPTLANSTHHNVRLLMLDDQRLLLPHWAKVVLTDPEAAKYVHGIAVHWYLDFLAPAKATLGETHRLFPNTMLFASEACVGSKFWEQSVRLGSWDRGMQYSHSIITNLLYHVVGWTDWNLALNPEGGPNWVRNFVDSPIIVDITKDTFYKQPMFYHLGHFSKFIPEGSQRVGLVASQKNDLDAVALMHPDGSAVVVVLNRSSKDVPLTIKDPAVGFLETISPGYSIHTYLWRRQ
Sequence of Cytochrome P450 3A4 (Homo sapiens) (P08684 whole entry, looked up): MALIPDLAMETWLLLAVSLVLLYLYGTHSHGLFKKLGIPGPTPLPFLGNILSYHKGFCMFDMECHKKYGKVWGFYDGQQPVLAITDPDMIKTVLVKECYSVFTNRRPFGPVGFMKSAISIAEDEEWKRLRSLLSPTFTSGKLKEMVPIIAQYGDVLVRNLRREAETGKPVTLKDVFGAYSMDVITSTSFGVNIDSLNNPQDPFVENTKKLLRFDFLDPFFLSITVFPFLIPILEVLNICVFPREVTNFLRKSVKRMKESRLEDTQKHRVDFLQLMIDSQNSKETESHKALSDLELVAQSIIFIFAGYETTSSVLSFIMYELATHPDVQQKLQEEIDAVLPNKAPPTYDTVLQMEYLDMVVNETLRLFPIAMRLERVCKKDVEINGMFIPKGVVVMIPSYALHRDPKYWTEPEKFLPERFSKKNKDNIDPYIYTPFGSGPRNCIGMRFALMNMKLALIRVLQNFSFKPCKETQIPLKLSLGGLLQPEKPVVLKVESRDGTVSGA
Sequence of Glucocorticoid receptor (Homo sapiens) (P04150 whole entry, looked up, the tested form may be a part): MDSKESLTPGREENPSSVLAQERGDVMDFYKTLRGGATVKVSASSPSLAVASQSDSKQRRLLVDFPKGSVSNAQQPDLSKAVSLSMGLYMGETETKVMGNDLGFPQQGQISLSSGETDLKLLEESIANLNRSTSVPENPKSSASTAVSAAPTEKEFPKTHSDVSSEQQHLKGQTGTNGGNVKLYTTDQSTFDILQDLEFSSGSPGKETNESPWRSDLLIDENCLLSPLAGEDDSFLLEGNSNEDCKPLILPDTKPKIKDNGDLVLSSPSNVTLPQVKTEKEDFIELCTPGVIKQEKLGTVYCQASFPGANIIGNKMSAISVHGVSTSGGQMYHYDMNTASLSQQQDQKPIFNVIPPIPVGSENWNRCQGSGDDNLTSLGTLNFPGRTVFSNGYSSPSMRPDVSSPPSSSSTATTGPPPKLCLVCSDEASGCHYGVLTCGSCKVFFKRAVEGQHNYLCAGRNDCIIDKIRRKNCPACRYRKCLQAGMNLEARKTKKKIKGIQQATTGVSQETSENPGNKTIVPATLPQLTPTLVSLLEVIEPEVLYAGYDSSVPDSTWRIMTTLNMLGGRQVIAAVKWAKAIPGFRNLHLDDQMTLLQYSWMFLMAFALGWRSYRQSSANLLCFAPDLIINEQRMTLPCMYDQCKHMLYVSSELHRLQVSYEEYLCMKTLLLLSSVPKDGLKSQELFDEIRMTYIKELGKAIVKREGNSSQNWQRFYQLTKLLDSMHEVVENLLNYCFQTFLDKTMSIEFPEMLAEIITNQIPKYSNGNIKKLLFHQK
Sequence of Cytochrome P450 1A2 (Homo sapiens) (P05177 whole entry, looked up): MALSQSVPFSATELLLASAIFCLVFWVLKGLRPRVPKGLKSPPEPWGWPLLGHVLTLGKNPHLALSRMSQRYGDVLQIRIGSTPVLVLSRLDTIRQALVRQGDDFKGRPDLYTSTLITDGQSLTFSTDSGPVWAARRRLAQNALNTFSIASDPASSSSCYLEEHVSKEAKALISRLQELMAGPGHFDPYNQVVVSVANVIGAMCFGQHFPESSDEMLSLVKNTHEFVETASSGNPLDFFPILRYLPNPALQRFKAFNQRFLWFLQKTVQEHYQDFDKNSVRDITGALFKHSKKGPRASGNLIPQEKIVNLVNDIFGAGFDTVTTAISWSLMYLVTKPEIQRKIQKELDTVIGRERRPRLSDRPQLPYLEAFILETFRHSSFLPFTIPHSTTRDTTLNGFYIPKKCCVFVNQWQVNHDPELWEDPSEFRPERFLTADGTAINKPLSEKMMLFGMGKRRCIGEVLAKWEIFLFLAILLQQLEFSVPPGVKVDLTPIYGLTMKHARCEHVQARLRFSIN
Sequence of 3',5'-cyclic-AMP phosphodiesterase 4B (Homo sapiens) (Q07343 whole entry, looked up): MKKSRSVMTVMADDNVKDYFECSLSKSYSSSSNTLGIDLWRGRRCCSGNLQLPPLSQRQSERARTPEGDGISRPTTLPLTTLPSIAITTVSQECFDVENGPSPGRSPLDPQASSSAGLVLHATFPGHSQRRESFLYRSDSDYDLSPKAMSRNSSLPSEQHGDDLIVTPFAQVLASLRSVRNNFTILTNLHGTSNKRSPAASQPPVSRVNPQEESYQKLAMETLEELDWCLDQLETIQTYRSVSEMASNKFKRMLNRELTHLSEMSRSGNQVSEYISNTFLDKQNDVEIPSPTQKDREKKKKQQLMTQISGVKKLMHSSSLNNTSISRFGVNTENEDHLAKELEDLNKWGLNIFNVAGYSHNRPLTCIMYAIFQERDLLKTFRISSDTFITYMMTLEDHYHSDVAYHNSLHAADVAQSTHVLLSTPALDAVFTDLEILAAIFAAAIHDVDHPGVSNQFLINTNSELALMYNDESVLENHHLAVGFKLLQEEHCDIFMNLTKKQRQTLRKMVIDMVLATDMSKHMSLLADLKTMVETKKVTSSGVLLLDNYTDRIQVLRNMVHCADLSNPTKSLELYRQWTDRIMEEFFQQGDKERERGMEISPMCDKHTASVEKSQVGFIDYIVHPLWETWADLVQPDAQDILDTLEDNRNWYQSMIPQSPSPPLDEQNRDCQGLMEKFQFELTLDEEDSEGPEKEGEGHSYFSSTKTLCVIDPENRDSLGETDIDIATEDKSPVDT

As to `O=S(=O)(c1ccccc1)N1CCC[C@@]2(CCN(Cc3cc(C(F)(F)F)cc(C(F)(F)F)c3)C2)C1`, the Potency in assay [1] was > 11.4 µM (inactive); in assay [3] it was > 46 µM (inactive). Also, the Potency entry in assay [2], in assay [4] and in assay [5] was “inactive” throughout. In addition, the activity change, negative = inhibition in [6] is 4.5% (inactive). For the same molecule, the figures for the max response in assay [6] (setting [16]) and in assay [6] (setting [17]) were 17.1% and 25.2%, respectively. Also, the result in assay [7] was inactive.

As to `COc1ccc(Oc2ncc3nc(-c4ccc(OC)cc4)c(=O)n(CCC#N)c3n2)cc1`, the Potency in assay [1] was > 11.4 µM (inactive); in [10] it was > 9.22 µM (inactive); in [3], > 46 µM (inactive). Moreover, the results for the activity change, negative = inhibition in assay [8] and in assay [6] were 7.68% (inactive) and -1.07% (inactive), respectively. The activity, negative = inhibition in assay [9] was 2.86% (inactive). Also, the Potency entry in assay [4] and in assay [5] was “inactive” in each case. For the same molecule, the max response in assay [6] (setting [16]) was found to be 17.2%; in [6] (setting [17]), 21%. Besides, the result in [7] was inactive.

As to `COc1ccc(-c2nc3cnc(N4CCNCC4)nc3n(C)c2=O)cc1`, the Potency in [1] is > 11.4 µM (inactive); in assay [2], 12.6 µM (active); in [10], > 9.22 µM (inactive); in assay [3] it was > 46 µM (inactive). Moreover, the Potency entry in assay [4], in assay [5] and in assay [11] was “inactive” each time. In addition, the activity change, negative = inhibition in assay [6] was 4.15% (inactive). Moreover, the max response in assay [6] (setting [16]) amounted to 15.8%; in assay [6] (setting [17]), 21.9%. In [7], the outcome was inactive.

Turning to `N#Cc1ccc(CN2CC3(CCN(C(=O)c4cnccn4)CC3)C2)cc1`, the Potency in assay [1] is > 11.4 µM (inactive); in [3], > 46 µM (inactive); in assay [13] it was 3.16 µM (active). For the same molecule, the activity change, negative = inhibition in assay [12] is -10.3% (inactive); in assay [6] it was 3.16% (inactive). Besides, in assay [9], the activity, negative = inhibition is 11.6% (inactive). Moreover, the Potency result in [4] and in [5] was “inactive” throughout. The max response worked out at 15% in assay [6] (setting [16]) and 20.2% in [6] (setting [17]). In addition, the result in assay [7] was inactive.

`N#Cc1cccc(-c2ccc3ncnc(NCc4cccnc4)c3c2)c1`: the Potency was > 11.4 µM (inactive) in assay [1], > 46 µM (inactive) in assay [10] and > 46 µM (inactive) in assay [3]. The activity change, negative = inhibition was 21.6% (inactive) in assay [8] and 7.68% (inactive) in assay [6]. Further, the activity, negative = inhibition in assay [9] was -12.3% (inactive). Also, the Potency result in assay [4], in [5] and in assay [14] was “inactive” each time. The call in assay [15] and in assay [7] was inactive. The max response in [6] (setting [16]) was found to be 12%; in assay [6] (setting [17]) it was 20.4%.

In the case of `CN(C)C(=O)c1ccc(-c2nc(NCc3cccs3)c3ccccc3n2)cc1`, the Potency in assay [1] was > 11.4 µM (inactive); in assay [2], 12.6 µM (active); in [10], > 46 µM (inactive); in assay [3], > 46 µM (inactive). Also, the values for the activity change, negative = inhibition in assay [8] and in assay [6] were 28.9% (inactive) and 12.5% (inactive), respectively. Also, in assay [9], the activity, negative = inhibition was -25% (inactive). Besides, the Potency entry in assay [4], in assay [11] and in [14] was “inactive” each time. The molecule was called inactive in assay [15] and in assay [7]. For the same molecule, the max response came out at 0.768% in assay [6] (setting [16]) and 15.6% in assay [6] (setting [17]).

Consider `COc1ccc(-n2c(=O)c(-c3cccs3)nc3cnc(N4CCNCC4)nc32)cc1`, for which the Potency is > 11.4 µM (inactive) in assay [1], 5.01 µM (active) in assay [2], > 9.22 µM (inactive) in assay [10] and > 46 µM (inactive) in [3]. The Potency entry in assay [4], in assay [5] and in [11] was “inactive” throughout. In assay [6], the activity change, negative = inhibition is 2.69% (inactive). The max response in assay [6] (setting [16]) came out at 3.53%; in assay [6] (setting [17]) it was 6.61%. Moreover, the result in assay [7] was inactive.

For the origin of these results see PubChem BioAssay (NCATS).
